Rows were chosen to be rich in hits. Some 5.2% of all compounds tested hit in one or more screens of this group.
SMARCA2 act: increases SMARCA2 function in MMTV reporter cells. activation, % at 9.1 µM. MG213 cells, MMTV-luciferase reporter, dexamethasone, overnight. AID 652017. hit rate 1% among 370,000; in the data active = activation above about 7.8%;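 note: 0% = vehicle wells and 100% = reference activator wells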
NadD inh: inhibitors of Staphylococcus aureus NadD; hit rate 0.78% among 360,000; inhibition, % at 20 µM; purified NadD enzyme, colorimetric absorbance read-out; in the data active = inhibition above about 26%
esBAF inh: inhibitors of esBAF chromatin remodeling in mouse ES cells. Bmi1-luciferase knock-in reporter, 24 h; 100% = twice the neutral-well signal. reporter increase, % at 12.5 µM. hit rate 2% among 350,000. AID 602393; in the data active = activation above about 40%;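 note: 0% = median of the plate's neutral control wells and 100% = double that signal; a rise in the Bmi1 reporter signal indicates esBAF inhibition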
SKN-1 block: blocks SKN-1 activity in C. elegans | C. elegans VP596 Pgst-4::GFP/RFP ratio, acrylamide-induced, 24 h | inhibition, % at 21.8 µM | hit rate 0.49% among 360,000;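 active = interference check ratio from 0.5 to 1.5 plus GFP to RFP signal ratio inhibition reaching or exceeding a fixed threshold, cut at about 30% in these data, passing the limit was not always enough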
GRIN3A LBD mod: modulates the human NR3A ligand-binding domain. NR3A LBD differential scanning fluorimetry, Tm shift; 0% = protein alone, 100% = glycine-bound protein. Tm shift relative to glycine control, % at 25 µM. hit rate 2.5% among 340,000. AID 1259313;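 active = melting temperature shift of at least 10% of the positive control shift, at one fixed dose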
Vif imaging: inhibitors of HIV Vif; hit rate 0.35% among 340,000; inhibition, % at 7.49 µM; HEK293T cells, Vif self-association by quenched fluorescence, imaging, 24 h; AID 602346; in the data active = inhibition above about 50%, passing the limit was not always enough
Starred values were filed as active, the others as inactive.

Results for c1ccc(C2Oc3ccccc3C3CC(c4cccs4)=NN32)cc1 (stereo not given) ?
SMARCA2 act: -1; NadD inh: 6; esBAF inh: 85*; SKN-1 block: 7; GRIN3A LBD mod: -8; Vif imaging: 23

What do the screens show for `COC(=O)/C=C1\SC(=Nc2ccc(Cl)c(Cl)c2)NC1=O`?
SMARCA2 act: -1; NadD inh: 0; SKN-1 block: 0; GRIN3A LBD mod: -5; Vif imaging: -5

How did CN(C)C(=O)[C@@H]1[C@@H](CO)[C@@H]2Cn3c(cccc3=O)[C@@H]2N1CC1CCCC1 do in these assays?
esBAF inh: 1

How did Cc1nc(SCC(=O)Nc2nc3ccccc3s2)c(C#N)c(C)c1C do in these assays?
SMARCA2 act: -10; NadD inh: 6; SKN-1 block: 0; GRIN3A LBD mod: 0; Vif imaging: -4

How did CC(=O)Nc1ccc(NC(=O)C(C)Sc2nnc(-c3ccc4c(c3)OCO4)o2)cc1 (stereo not given) do in these assays?
SMARCA2 act: -2; NadD inh: -2; esBAF inh: 29; SKN-1 block: -6; GRIN3A LBD mod: -20; Vif imaging: 1

How did CN1CCN(C(=S)c2ccc(-c3cccc([N+](=O)[O-])c3)o2)CC1 do in these assays?
SMARCA2 act: 7.9*; NadD inh: -2; SKN-1 block: 4; GRIN3A LBD mod: 1; Vif imaging: 7

How did C[C@H]1CN([C@@H](C)CO)S(=O)(=O)c2ccc(C3=CCCC3)cc2O[C@@H]1CN(C)C(=O)CN(C)C do in these assays?
esBAF inh: -2

How did COc1ccc(S(=O)(=O)N[C@@H]2C=C[C@@H](CC(=O)NCCc3ccncc3)O[C@@H]2CO)cc1 do in these assays?
esBAF inh: -1

Results for CCCCn1ccnc1C(=O)c1cccc(S(=O)(=O)N2CC(C)CC(C)C2)c1 (stereo not given) ?
SMARCA2 act: -1; NadD inh: -2; esBAF inh: -2; SKN-1 block: 13; GRIN3A LBD mod: 16*; Vif imaging: -9

What do the screens show for `Cc1cc(C)c(O)c(-c2cc(C(=O)Nc3ccc(S(=O)(=O)N4CCOCC4)cc3)[nH]n2)c1`?
SMARCA2 act: -2; NadD inh: 5; SKN-1 block: -6; GRIN3A LBD mod: 23*; Vif imaging: -19

Results for COC(=O)c1ccc2c(C)c(C3(O)CCCCC3)[nH]c2c1 ?
SMARCA2 act: 4; NadD inh: -9; esBAF inh: 66*; SKN-1 block: 4; GRIN3A LBD mod: -1

What do the screens show for `COc1cccc(S(=O)(=O)N[C@H]2C=C[C@@H](CC(=O)NCc3ccncc3)O[C@H]2CO)c1`?
esBAF inh: -1

What do the screens show for `Cc1nc(N)sc1C(=O)Nc1ccccc1`?
SMARCA2 act: -1; NadD inh: 4; esBAF inh: 19; SKN-1 block: 16; GRIN3A LBD mod: -44; Vif imaging: 3

What do the screens show for `CCOC(=O)c1c(N)sc(C(=O)OCCOC)c1C`?
SMARCA2 act: 0; NadD inh: 5; SKN-1 block: 14; GRIN3A LBD mod: 0; Vif imaging: -2

How did Cc1cc(NC(=O)c2ccc(Cl)cc2)cc(C)c1OCC(=O)N1CCOCC1 do in these assays?
SMARCA2 act: 1; NadD inh: -3; esBAF inh: 18; SKN-1 block: -3; GRIN3A LBD mod: 13*; Vif imaging: 5

What do the screens show for `C[C@@H]1CN([C@H](C)CO)C(=O)Cc2cc(NC(=O)Cn3cnnn3)ccc2O[C@@H]1CN(C)C`?
esBAF inh: 1

Results for O=[N+]([O-])c1ccc(/C=N/Nc2ncc(-c3ccccc3)cn2)cc1 ?
SMARCA2 act: -3; NadD inh: 0; SKN-1 block: 3; GRIN3A LBD mod: -1; Vif imaging: 0

How did COc1cc(NC(=O)c2cccc(F)c2)ccc1NC(=O)c1cc2ccccc2o1 do in these assays?
SMARCA2 act: -2; NadD inh: -7; esBAF inh: -1; SKN-1 block: 10; GRIN3A LBD mod: 36*; Vif imaging: -11

Results for COC(=O)C[C@H]1CC[C@@H]2[C@H](COc3ccc(NS(=O)(=O)c4cccc(F)c4)cc3C(=O)N2C)O1 ?
esBAF inh: 6

Results for CCc1c(C)nc2cc(-c3ccc(Cl)cc3)[nH]n2c1=O ?
SMARCA2 act: 3; NadD inh: 2; esBAF inh: 56*; SKN-1 block: 7; GRIN3A LBD mod: -5; Vif imaging: 2

What do the screens show for `COc1ccc(S(=O)(=O)N(C)C[C@H]2OCCCC[C@H](C)Oc3ccc(NS(C)(=O)=O)cc3C(=O)N([C@@H](C)CO)C[C@@H]2C)cc1`?
esBAF inh: 2

Results for O=C(NNC(=O)c1cccs1)c1ccc(Br)cc1 ?
SMARCA2 act: -1; NadD inh: 3; esBAF inh: 36; SKN-1 block: 20; GRIN3A LBD mod: -2; Vif imaging: 13

How did COc1ccc(S(=O)(=O)Nc2ccc3c(c2)[C@@H]2C[C@H](CC(=O)NCC4CC4)O[C@H](CO)[C@@H]2O3)cc1 do in these assays?
esBAF inh: 4

Results for Cc1cc(NC(=O)c2ccco2)ccc1-n1cnnn1 ?
SMARCA2 act: 1; NadD inh: 3; esBAF inh: 27; SKN-1 block: 61*; GRIN3A LBD mod: -2; Vif imaging: -7

What do the screens show for `CO[C@H]1CN(C)C(=O)c2ccc(NS(C)(=O)=O)cc2OC[C@H](C)N(C(=O)C2CCCC2)C[C@H]1C`?
esBAF inh: -3

What do the screens show for `Cc1ccc(NC(=O)c2cnccn2)nc1`?
SMARCA2 act: 4; NadD inh: 1; esBAF inh: 28; SKN-1 block: 8; GRIN3A LBD mod: 1; Vif imaging: 0

What do the screens show for `CCOc1ccc(CC(=O)Nc2sc(Cc3ccccc3)c(C)c2C(N)=O)cc1OCC`?
SMARCA2 act: -3; NadD inh: 29; esBAF inh: 5; SKN-1 block: 8; GRIN3A LBD mod: -5; Vif imaging: 58*

Results for N/C(=N\C(=S)Nc1ccc2c(c1)OCO2)c1ccccc1 ?
SMARCA2 act: 0; NadD inh: -4; esBAF inh: 64*; SKN-1 block: 0; Vif imaging: -14

How did COc1cc(C)ccc1OCCOc1c(C)cc(Cl)cc1Cl do in these assays?
SMARCA2 act: 2; NadD inh: 6; SKN-1 block: -1; GRIN3A LBD mod: 10*; Vif imaging: -5

Results for Clc1ccccc1-c1nnc(-c2cccs2)o1 ?
SMARCA2 act: 6; NadD inh: -11; esBAF inh: 46*; SKN-1 block: 26; GRIN3A LBD mod: 0; Vif imaging: -8
